According to PMC7862700, “An all-to-all approach to the identification of sequence-specific readers for epigenetic DNA modifications on cytosine”:

What was measured:
Assay in all cases: DAPPL (digital affinity profiling via proximity ligation, sequencing); 10 mM Tris-HCl pH 7.5, 50 mM NaCl, 1 mM DTT, 4% glycerol, room temperature, 30 min; GST-TFs on glutathione beads, 16-mer random dsDNA library, 0.1% formaldehyde crosslink after washing; high values mean tight binding
FLI1 = molecular target: T1, FLI1 (Homo sapiens, UniProt Q01543 1-452); conditions: protein: recombinant; tags: N-terminal GST; dsDNA, one strand shown
T1 sequence: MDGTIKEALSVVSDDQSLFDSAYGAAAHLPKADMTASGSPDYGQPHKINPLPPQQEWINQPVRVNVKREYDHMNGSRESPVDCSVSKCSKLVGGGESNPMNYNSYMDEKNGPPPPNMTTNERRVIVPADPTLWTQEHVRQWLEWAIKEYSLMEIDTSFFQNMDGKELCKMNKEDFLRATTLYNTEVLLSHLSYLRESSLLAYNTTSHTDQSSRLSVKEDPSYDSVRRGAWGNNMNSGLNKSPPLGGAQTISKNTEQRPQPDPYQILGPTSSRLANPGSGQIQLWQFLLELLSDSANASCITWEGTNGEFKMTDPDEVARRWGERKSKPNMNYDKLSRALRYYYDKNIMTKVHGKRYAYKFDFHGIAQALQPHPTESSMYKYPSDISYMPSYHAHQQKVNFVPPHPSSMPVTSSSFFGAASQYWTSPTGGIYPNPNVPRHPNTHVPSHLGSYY
Summary of the method: (§1)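 After expression in yeast as GST fusions, human transcription factors were bound to glutathione beads, DNA-barcoded and mixed with a tag-only sample. The pools were incubated with 200 nmole of a 16-mer random double-stranded DNA library in Tris/NaCl/DTT/glycerol buffer (30 min, room temperature), washed and crosslinked with 0.1% formaldehyde. Proximity ligation with BsaI/T4 ligase ran for 1 h at 37 °C, before PCR amplification and sequencing on an Illumina NextSeq500. Binding signal is a hexamer's read frequency for a factor divided by its frequency for the tag-only sample.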

ELK1 = molecular target: T2, ELK1 (Homo sapiens, UniProt P19419 1-428); conditions: protein: recombinant; tags: N-terminal GST; dsDNA, one strand shown
T2 sequence: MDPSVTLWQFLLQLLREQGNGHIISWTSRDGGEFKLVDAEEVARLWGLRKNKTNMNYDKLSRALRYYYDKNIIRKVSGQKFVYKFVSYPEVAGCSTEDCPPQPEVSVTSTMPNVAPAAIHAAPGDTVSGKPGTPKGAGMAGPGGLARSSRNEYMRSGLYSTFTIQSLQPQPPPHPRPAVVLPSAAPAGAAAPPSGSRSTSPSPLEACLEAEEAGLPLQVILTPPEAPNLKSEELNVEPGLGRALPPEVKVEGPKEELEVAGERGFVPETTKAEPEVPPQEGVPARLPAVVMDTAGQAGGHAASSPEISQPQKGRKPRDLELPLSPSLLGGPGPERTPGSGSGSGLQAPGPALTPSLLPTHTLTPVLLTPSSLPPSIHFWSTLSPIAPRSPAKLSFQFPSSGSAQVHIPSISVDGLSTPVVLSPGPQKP
Summary of the method: as §1

GABPA = molecular target: T3, GABPA (Homo sapiens, UniProt Q06546 1-454); conditions: protein: recombinant; tags: N-terminal GST; dsDNA, one strand shown
T3 sequence: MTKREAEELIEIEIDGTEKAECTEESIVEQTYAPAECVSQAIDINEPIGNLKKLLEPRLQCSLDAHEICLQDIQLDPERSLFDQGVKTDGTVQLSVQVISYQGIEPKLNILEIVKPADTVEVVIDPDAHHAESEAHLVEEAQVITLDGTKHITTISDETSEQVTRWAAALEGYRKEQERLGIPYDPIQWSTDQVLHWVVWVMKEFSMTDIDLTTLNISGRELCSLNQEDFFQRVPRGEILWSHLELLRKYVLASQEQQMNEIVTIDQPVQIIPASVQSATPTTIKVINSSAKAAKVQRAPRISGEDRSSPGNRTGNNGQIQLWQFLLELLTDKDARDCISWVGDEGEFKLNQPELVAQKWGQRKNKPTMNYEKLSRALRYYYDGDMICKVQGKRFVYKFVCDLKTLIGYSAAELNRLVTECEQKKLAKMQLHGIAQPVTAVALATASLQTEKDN
Summary of the method: as §1

ERG = molecular target: T4, ERG (Homo sapiens, UniProt P11308 1-479); conditions: protein: recombinant; tags: N-terminal GST; dsDNA, one strand shown
T4 sequence: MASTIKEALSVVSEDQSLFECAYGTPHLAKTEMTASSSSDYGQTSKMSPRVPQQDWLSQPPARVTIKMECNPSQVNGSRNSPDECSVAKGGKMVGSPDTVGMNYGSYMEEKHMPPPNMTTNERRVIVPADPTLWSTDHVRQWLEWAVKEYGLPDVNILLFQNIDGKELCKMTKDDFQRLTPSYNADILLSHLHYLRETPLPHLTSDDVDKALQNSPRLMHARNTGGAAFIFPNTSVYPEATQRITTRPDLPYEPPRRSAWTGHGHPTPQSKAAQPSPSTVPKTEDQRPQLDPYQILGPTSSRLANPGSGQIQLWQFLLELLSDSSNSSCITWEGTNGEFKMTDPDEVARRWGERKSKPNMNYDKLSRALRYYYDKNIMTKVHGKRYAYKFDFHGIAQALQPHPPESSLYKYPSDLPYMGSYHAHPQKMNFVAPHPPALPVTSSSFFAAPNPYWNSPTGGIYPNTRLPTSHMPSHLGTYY
Summary of the method: as §1

ELF1 = ELF1 (Homo sapiens, UniProt P32519 1-619); conditions: protein: recombinant; tags: N-terminal GST; dsDNA, one strand shown
Summary of the method: as §1

EHF = molecular target: T5, EHF (Homo sapiens, UniProt Q9NZC4 1-300); conditions: protein: recombinant; tags: N-terminal GST; dsDNA, one strand shown
T5 sequence: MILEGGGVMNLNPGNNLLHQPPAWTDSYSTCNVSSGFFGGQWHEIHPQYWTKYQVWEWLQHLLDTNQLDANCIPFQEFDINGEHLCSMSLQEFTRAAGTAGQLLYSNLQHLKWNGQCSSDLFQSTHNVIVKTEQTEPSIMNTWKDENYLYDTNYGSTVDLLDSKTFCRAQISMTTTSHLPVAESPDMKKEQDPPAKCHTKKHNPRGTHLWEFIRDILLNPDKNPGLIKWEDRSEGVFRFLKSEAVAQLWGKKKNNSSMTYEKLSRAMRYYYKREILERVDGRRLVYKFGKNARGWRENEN
Summary of the method: as §1

SPI1 = SPI1 (Homo sapiens, UniProt P17947 1-270); conditions: protein: recombinant; tags: N-terminal GST; dsDNA, one strand shown
Summary of the method: as §1

SPIB = SPIB (Homo sapiens, UniProt Q01892 1-262); conditions: protein: recombinant; tags: N-terminal GST; dsDNA, one strand shown
Summary of the method: as §1

ELK3 = molecular target: T6, ELK3 (Homo sapiens, UniProt P41970 1-407); conditions: protein: recombinant; tags: N-terminal GST; dsDNA, one strand shown
T6 sequence: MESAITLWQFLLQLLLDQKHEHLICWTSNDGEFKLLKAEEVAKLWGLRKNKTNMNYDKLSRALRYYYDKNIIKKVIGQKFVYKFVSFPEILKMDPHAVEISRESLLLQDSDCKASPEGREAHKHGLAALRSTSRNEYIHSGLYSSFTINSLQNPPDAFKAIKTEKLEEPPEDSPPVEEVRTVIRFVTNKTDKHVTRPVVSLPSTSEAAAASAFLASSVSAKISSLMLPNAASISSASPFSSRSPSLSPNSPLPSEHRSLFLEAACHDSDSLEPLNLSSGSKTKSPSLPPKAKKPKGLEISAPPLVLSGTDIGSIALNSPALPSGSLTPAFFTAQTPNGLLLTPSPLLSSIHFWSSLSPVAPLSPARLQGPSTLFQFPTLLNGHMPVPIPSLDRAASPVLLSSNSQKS
Summary of the method: as §1

FEV = molecular target: T7, FEV (Homo sapiens, UniProt Q99581 1-238); conditions: protein: recombinant; tags: N-terminal GST; dsDNA, one strand shown
T7 sequence: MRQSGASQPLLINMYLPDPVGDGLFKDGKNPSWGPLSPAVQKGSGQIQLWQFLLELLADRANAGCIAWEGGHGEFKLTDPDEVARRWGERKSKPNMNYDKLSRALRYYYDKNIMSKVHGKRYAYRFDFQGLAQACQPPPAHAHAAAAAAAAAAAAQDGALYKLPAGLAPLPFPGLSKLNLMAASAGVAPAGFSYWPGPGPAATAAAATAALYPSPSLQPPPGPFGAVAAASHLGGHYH
Summary of the method: as §1

ETV5 = ETV5 (Homo sapiens, UniProt P41161 1-510); conditions: protein: recombinant; tags: N-terminal GST; dsDNA, one strand shown
Summary of the method: as §1

HSF1 = HSF1 (Homo sapiens, UniProt Q00613 1-529); conditions: protein: recombinant; tags: N-terminal GST; chain copies: 3; dsDNA, one strand shown
Summary of the method: as §1

SPIC = molecular target: T8, SPIC (Homo sapiens, UniProt Q8N5J4 1-248); conditions: protein: recombinant; tags: N-terminal GST; dsDNA, one strand shown
T8 sequence: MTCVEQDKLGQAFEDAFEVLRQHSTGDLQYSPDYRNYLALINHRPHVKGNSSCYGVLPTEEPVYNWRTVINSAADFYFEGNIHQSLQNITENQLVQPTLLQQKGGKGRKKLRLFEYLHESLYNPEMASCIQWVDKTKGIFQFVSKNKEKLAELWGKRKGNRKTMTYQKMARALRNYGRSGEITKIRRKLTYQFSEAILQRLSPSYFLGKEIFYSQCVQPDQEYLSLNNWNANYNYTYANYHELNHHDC
Summary of the method: as §1

ELF4 = ELF4 (Homo sapiens, UniProt Q99607 1-663); conditions: protein: recombinant; tags: N-terminal GST; dsDNA, one strand shown
Summary of the method: as §1

ELK4 = molecular target: T9, ELK4 (Homo sapiens, UniProt P28324-2 1-405); conditions: protein: recombinant; tags: N-terminal GST; dsDNA, one strand shown
T9 sequence: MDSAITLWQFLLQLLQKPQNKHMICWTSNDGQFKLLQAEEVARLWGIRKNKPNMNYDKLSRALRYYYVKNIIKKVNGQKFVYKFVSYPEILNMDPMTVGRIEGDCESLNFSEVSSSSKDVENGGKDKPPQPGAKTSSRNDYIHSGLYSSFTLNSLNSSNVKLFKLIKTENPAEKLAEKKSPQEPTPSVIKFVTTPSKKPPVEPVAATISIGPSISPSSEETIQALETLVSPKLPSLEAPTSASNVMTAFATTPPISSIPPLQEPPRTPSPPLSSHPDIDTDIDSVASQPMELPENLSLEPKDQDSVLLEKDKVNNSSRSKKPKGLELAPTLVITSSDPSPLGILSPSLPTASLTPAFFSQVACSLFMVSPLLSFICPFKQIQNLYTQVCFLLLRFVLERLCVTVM
Summary of the method: as §1

ETV2 = molecular target: T10, ETV2 (Homo sapiens, UniProt O00321 1-342); conditions: protein: recombinant; tags: N-terminal GST; dsDNA, one strand shown
T10 sequence: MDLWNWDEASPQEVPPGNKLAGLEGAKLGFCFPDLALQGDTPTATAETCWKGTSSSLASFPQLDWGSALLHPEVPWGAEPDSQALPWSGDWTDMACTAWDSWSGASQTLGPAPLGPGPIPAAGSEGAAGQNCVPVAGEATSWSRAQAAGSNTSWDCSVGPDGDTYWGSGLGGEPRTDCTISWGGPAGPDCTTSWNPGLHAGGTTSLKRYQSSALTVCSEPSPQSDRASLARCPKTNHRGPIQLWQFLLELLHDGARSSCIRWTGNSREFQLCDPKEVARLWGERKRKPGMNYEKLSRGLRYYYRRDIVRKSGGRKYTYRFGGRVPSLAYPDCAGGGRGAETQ
Summary of the method: as §1

ELF3 = molecular target: T11, ELF3 (Homo sapiens, UniProt P78545 1-371); conditions: protein: recombinant; tags: N-terminal GST; dsDNA, one strand shown
T11 sequence: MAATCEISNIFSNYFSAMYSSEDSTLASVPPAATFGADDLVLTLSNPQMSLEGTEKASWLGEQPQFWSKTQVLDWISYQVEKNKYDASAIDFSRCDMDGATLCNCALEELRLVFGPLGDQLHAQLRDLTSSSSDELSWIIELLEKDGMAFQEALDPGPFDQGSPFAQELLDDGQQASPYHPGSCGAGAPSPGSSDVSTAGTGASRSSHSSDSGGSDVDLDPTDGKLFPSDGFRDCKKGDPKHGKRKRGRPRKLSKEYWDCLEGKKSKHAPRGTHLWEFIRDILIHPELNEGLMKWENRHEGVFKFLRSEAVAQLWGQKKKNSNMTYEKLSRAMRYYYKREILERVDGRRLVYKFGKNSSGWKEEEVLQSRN
Summary of the method: as §1

CRX = CRX (Homo sapiens, UniProt O43186 1-299); conditions: protein: recombinant; tags: N-terminal GST; dsDNA, one strand shown
Summary of the method: as §1

ETV1 = ETV1 (Homo sapiens, UniProt P50549 1-477); conditions: protein: recombinant; tags: N-terminal GST; dsDNA, one strand shown
Summary of the method: as §1

Sequence of HSF1 (Q00613 whole entry): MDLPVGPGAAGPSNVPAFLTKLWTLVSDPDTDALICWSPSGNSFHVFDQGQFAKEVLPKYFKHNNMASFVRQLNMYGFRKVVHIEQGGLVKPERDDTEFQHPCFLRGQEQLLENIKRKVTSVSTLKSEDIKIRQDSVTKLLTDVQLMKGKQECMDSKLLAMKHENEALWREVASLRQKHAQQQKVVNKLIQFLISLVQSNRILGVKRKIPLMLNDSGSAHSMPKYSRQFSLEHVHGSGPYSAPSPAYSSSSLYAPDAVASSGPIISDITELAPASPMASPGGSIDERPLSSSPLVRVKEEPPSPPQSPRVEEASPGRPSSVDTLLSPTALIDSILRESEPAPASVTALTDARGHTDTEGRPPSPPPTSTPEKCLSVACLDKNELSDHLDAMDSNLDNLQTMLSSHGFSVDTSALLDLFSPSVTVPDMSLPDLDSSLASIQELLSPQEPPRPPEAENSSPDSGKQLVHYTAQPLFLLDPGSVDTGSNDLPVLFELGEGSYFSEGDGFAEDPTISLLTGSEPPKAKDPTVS
Sequence of ELF1 (P32519 whole entry): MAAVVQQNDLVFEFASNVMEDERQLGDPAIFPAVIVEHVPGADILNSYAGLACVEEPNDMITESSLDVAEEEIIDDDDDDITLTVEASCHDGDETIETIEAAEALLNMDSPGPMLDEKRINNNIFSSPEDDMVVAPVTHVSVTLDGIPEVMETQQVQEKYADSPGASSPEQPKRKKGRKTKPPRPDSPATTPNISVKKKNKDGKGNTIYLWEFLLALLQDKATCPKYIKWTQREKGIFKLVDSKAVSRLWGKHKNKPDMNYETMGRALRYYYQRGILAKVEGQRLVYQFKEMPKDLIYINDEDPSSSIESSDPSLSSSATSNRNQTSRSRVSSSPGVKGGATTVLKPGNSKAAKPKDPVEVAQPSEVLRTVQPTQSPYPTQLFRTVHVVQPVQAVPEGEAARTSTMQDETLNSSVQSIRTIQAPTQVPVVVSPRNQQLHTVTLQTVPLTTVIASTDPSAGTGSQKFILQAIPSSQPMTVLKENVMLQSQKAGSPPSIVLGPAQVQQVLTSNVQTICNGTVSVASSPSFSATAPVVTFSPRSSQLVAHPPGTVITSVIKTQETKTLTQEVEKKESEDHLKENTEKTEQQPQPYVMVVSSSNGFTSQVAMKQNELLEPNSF
Sequence of SPIB (Q01892 whole entry): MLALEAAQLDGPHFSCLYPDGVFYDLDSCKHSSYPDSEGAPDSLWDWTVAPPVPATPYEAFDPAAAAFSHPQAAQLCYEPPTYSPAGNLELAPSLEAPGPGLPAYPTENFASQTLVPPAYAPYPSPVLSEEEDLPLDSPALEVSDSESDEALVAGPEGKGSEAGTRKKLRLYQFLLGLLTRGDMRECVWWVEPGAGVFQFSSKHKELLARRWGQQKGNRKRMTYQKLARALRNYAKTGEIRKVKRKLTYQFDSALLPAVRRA
Sequence of ETV5 (P41161 whole entry): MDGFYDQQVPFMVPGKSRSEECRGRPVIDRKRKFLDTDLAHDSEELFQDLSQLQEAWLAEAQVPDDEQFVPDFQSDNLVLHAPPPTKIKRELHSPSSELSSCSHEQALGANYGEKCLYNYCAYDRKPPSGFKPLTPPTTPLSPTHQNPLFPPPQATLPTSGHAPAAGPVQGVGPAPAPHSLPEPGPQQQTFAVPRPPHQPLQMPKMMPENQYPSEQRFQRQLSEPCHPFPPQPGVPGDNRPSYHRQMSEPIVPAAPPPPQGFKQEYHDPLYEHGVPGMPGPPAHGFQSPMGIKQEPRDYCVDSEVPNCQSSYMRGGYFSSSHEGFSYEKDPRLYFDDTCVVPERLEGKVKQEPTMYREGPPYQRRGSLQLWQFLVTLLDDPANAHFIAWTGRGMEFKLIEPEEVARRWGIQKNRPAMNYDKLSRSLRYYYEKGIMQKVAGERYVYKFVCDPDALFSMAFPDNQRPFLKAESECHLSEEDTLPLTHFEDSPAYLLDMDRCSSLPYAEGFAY
Sequence of CRX (O43186 whole entry): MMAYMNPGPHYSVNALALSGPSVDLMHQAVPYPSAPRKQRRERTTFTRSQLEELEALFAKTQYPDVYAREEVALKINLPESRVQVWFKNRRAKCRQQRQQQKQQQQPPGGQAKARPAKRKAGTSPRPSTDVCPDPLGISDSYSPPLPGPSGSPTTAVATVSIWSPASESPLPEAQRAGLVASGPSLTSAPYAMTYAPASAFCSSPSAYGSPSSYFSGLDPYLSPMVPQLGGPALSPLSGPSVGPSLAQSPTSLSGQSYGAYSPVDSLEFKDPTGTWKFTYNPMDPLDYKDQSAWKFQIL
Sequence of ELF4 (Q99607 whole entry): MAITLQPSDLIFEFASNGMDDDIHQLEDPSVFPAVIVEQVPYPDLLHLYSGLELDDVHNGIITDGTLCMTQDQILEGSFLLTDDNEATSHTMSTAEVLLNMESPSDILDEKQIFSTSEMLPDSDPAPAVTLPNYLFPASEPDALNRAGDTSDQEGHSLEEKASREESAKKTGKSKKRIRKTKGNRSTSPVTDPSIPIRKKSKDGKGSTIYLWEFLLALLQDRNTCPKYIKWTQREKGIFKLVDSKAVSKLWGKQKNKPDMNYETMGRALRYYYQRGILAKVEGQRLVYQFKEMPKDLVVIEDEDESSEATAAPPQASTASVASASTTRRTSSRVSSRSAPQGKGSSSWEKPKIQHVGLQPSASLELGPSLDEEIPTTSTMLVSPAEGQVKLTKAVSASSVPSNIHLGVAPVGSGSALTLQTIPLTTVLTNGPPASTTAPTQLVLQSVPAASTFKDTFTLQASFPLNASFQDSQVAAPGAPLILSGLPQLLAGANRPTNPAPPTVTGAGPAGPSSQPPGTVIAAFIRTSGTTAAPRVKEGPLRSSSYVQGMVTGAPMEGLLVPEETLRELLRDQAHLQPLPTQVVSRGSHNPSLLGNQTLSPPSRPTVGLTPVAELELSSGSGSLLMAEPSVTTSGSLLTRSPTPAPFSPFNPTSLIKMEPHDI
Sequence of ETV1 (P50549 whole entry): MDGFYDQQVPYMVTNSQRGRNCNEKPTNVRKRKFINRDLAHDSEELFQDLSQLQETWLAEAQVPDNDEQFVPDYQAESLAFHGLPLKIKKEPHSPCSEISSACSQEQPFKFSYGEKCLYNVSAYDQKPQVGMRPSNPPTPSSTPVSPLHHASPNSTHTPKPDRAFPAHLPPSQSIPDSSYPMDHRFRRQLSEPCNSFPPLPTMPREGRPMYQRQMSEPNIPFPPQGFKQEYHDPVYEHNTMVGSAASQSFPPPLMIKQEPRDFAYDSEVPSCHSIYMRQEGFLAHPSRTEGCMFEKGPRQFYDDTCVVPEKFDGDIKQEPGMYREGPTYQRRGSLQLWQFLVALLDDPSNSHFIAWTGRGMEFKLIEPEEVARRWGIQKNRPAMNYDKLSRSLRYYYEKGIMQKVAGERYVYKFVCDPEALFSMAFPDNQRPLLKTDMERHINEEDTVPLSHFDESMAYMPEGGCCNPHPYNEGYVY

## GCTCAG
FLI1
  binding signal: 1.16 fold enrichment (6-mer frequency, TF over GST control)
ELK1
  binding signal: 1.17 fold enrichment (6-mer frequency, TF over GST control)
GABPA
  binding signal: 1.24 fold enrichment (6-mer frequency, TF over GST control)
ERG
  binding signal: 1.18 fold enrichment (6-mer frequency, TF over GST control)
ELF1
  binding signal: 1.21 fold enrichment (6-mer frequency, TF over GST control)
EHF
  binding signal: 1.11 fold enrichment (6-mer frequency, TF over GST control)
SPI1
  binding signal: 1.07 fold enrichment (6-mer frequency, TF over GST control)
SPIB
  binding signal: 1.12 fold enrichment (6-mer frequency, TF over GST control)
ELK3
  binding signal: 1.11 fold enrichment (6-mer frequency, TF over GST control)
FEV
  binding signal: 1.11 fold enrichment (6-mer frequency, TF over GST control)
ETV5
  binding signal: 1.17 fold enrichment (6-mer frequency, TF over GST control)
HSF1
  binding signal: 1.13 fold enrichment (6-mer frequency, TF over GST control)
SPIC
  binding signal: 1.23 fold enrichment (6-mer frequency, TF over GST control)
ELF4
  binding signal: 1.19 fold enrichment (6-mer frequency, TF over GST control)
ELK4
  binding signal: 1.22 fold enrichment (6-mer frequency, TF over GST control)
ETV2
  binding signal: 1.18 fold enrichment (6-mer frequency, TF over GST control)
ELF3
  binding signal: 1.03 fold enrichment (6-mer frequency, TF over GST control)
CRX
  binding signal: 1.41 fold enrichment (6-mer frequency, TF over GST control)
ETV1
  binding signal: 1.13 fold enrichment (6-mer frequency, TF over GST control)
